Measurements published in the supplement of paper PMC9262897, “Low-cost anti-mycobacterial drug discovery using engineered E. coli” (Nature Communications, 2022).
Where a name gives a salt, the structure may show the parent alone. ± gives the standard deviation of the averaged measurements.

What follows are molecules tested on E. coli TESEC Mtb DapB (assay: growth (OD600 after 10 h); higher = more growth (less inhibition)). Settings: arabinose induction (level): High; compound 0.1 mM; raw OD600 reference: median of DMSO wells […], cell-free background 0.041.
Procedure: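 TESEC E. coli strains in which the native enzyme is deleted and replaced by arabinose-inducible Mtb Asd, DapB, CysH or TrpD, each grown in its selective medium. Strains were screened against the Prestwick library at 0.1 mM and 1% DMSO in 384-well format at low and high arabinose induction. Growth is read as OD600 after 10 h in triplicate.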

Row | SMILES | growth
1 | CC(CN(C)C)CN1c2ccccc2Sc2ccccc21 (stereo not given) [Trimeprazine tartrate] | 0.192 ± 0.0094
2 | CC[N+](CC)(CC(=O)Nc1c(C)cccc1C)Cc1ccccc1 [Denatonium benzoate] | 0.189 ± 0.015
3 | COc1ccc2[nH]cc(CCNC(C)=O)c2c1 [Melatonin] | 0.202 ± 0.026
4 | CCOC(=O)C1=C(C)NC(C)=C(C(=O)OCC)C1c1ccccc1/C=C/C(=O)OC(C)(C)C [Lacidipine] | 0.157 ± 0.0032
5 | COC(=O)Nc1nc2cc(Sc3ccccc3)ccc2[nH]1 [Fenbendazole] | 0.2 ± 0.013
6 | CC(C)NCC(O)c1ccc2ccccc2c1 (stereo not given) [Pronethalol hydrochloride] | 0.194 ± 0.015
7 | CN(C)CC/C=C1\c2ccccc2CSc2ccccc21 [Dosulepin hydrochloride] | 0.168 ± 0.015
8 | O=C1CCc2cc(OCCCCc3nnnn3C3CCCCC3)ccc2N1 [Cilostazol] | 0.16 ± 0.013
9 | CCCCC(CC)CN1CN(CC(CC)CCCC)CC(C)(N)C1 (stereo not given) [Hexetidine] | 0.218 ± 0.018
10 | CC1(C)S[C@@H]2[C@H](NC(=O)[C@H](N)c3ccc(O)cc3)C(=O)N2[C@H]1C(=O)O [Amoxicillin] | 0.217 ± 0.029
11 | CC[C@H](C)[C@H](N)C1=N[C@H](C(=O)N[C@@H](CC(C)C)C(=O)N[C@H](CCC(=O)O)C(=O)N[C@H](C(=O)N[C@H]2CCCCNC(=O)[C@H](CC(N)=O)NC(=O)[C@@H](CC(=O)O)NC(=O)[C@H](Cc3cnc[nH]3)NC(=O)[C@@H](Cc3ccccc3)NC(=O)[C@H]([C@@H](C)CC)NC(=O)[C@@H](CCCN)NC2=O)[C@@H](C)CC)CS1 [Bacitracin] | 0.266 ± 0.033
12 | C=CC[N@@+]12CC[C@@]34c5ccccc5N5/C=C6/[C@H]7C[C@H]8[C@@]9(CC[N@@+]8(CC=C)C/C7=C/CO)c7ccccc7N(/C=C(/[C@@H](C[C@@H]31)/C(=C\CO)C2)[C@H]54)[C@@H]69 [Alcuronium chloride] | 0.197 ± 0.027
13 | COC(=O)[C@H](c1ccccc1Cl)N1CCc2sccc2C1 [Clopidogrel] | 0.153 ± 0.015
14 | COc1ccccc1OCC(O)CO (stereo not given) [Guaifenesin] | 0.192 ± 0.013
15 | CCCCNc1cc(C(=O)O)cc(S(N)(=O)=O)c1Oc1ccccc1 [Bumetanide] | 0.209 ± 0.027
16 | NC(=O)c1ncn([C@@H]2O[C@H](CO)[C@@H](O)[C@H]2O)n1 [Ribavirin] | 0.196 ± 0.021
17 | CC(C)(C(=O)c1cccnc1)c1cccnc1 [Metyrapone] | 0.179 ± 0.015
18 | CCN[C@H]1C[C@H](C)S(=O)(=O)c2sc(S(N)(=O)=O)cc21 [Dorzolamide hydrochloride] | 0.199 ± 0.016
19 | CCOCCn1c(N2CCCN(C)CC2)nc2ccccc21 [Emedastine] | 0.205 ± 0.018
20 | CC(=O)[C@H]1CC[C@H]2[C@@H]3CC=C4C[C@@H](O)CC[C@]4(C)[C@H]3CC[C@]12C [Pregnenolone] | 0.191 ± 0.0035

Same assay, conditions: arabinose induction (level): Low; compound 0.1 mM; raw OD600 reference: median of DMSO wells 0.227, cell-free background 0.041

Row | SMILES | growth
21 | CC(CN(C)C)CN1c2ccccc2Sc2ccccc21 (stereo not given) [Trimeprazine tartrate] | 0.231 ± 0.019
22 | CC[N+](CC)(CC(=O)Nc1c(C)cccc1C)Cc1ccccc1 [Denatonium benzoate] | 0.224 ± 0.024
23 | COc1ccc2[nH]cc(CCNC(C)=O)c2c1 [Melatonin] | 0.23 ± 0.026
24 | CCOC(=O)C1=C(C)NC(C)=C(C(=O)OCC)C1c1ccccc1/C=C/C(=O)OC(C)(C)C [Lacidipine] | 0.182 ± 0.0034
25 | COC(=O)Nc1nc2cc(Sc3ccccc3)ccc2[nH]1 [Fenbendazole] | 0.252 ± 0.041
26 | CC(C)NCC(O)c1ccc2ccccc2c1 (stereo not given) [Pronethalol hydrochloride] | 0.225 ± 0.03
27 | CN(C)CC/C=C1\c2ccccc2CSc2ccccc21 [Dosulepin hydrochloride] | 0.202 ± 0.0032
28 | O=C1CCc2cc(OCCCCc3nnnn3C3CCCCC3)ccc2N1 [Cilostazol] | 0.181 ± 0.0043
29 | CCCCC(CC)CN1CN(CC(CC)CCCC)CC(C)(N)C1 (stereo not given) [Hexetidine] | 0.225 ± 0.033
30 | CC1(C)S[C@@H]2[C@H](NC(=O)[C@H](N)c3ccc(O)cc3)C(=O)N2[C@H]1C(=O)O [Amoxicillin] | 0.259 ± 0.046
31 | CC[C@H](C)[C@H](N)C1=N[C@H](C(=O)N[C@@H](CC(C)C)C(=O)N[C@H](CCC(=O)O)C(=O)N[C@H](C(=O)N[C@H]2CCCCNC(=O)[C@H](CC(N)=O)NC(=O)[C@@H](CC(=O)O)NC(=O)[C@H](Cc3cnc[nH]3)NC(=O)[C@@H](Cc3ccccc3)NC(=O)[C@H]([C@@H](C)CC)NC(=O)[C@@H](CCCN)NC2=O)[C@@H](C)CC)CS1 [Bacitracin] | 0.243 ± 0.028
32 | C=CC[N@@+]12CC[C@@]34c5ccccc5N5/C=C6/[C@H]7C[C@H]8[C@@]9(CC[N@@+]8(CC=C)C/C7=C/CO)c7ccccc7N(/C=C(/[C@@H](C[C@@H]31)/C(=C\CO)C2)[C@H]54)[C@@H]69 [Alcuronium chloride] | 0.196 ± 0.023
33 | COC(=O)[C@H](c1ccccc1Cl)N1CCc2sccc2C1 [Clopidogrel] | 0.159 ± 0.012
34 | COc1ccccc1OCC(O)CO (stereo not given) [Guaifenesin] | 0.228 ± 0.023
35 | CCCCNc1cc(C(=O)O)cc(S(N)(=O)=O)c1Oc1ccccc1 [Bumetanide] | 0.215 ± 0.038
36 | NC(=O)c1ncn([C@@H]2O[C@H](CO)[C@@H](O)[C@H]2O)n1 [Ribavirin] | 0.203 ± 0.025
37 | CC(C)(C(=O)c1cccnc1)c1cccnc1 [Metyrapone] | 0.188 ± 0.01
38 | CCN[C@H]1C[C@H](C)S(=O)(=O)c2sc(S(N)(=O)=O)cc21 [Dorzolamide hydrochloride] | 0.253 ± 0.023
39 | CCOCCn1c(N2CCCN(C)CC2)nc2ccccc21 [Emedastine] | 0.211 ± 0.019
40 | CC(=O)[C@H]1CC[C@H]2[C@@H]3CC=C4C[C@@H](O)CC[C@]4(C)[C@H]3CC[C@]12C [Pregnenolone] | 0.184 ± 0.009
